# Experimental data published in the supplement of paper PMC8728848.
# This excerpt belongs to a sample that is enriched for the strongest signals.
# B1: NanH (Corynebacterium diphtheriae), C6JSW6 (protein)
# chain: MYSSNRTYSRAILGLSAVLTLSFTSLVAPVNAEEPETVVPATAELEGEVAATLPSAETGLLDAAPPKPVARGAAGDLQLPAVNEKEVFEEGRVIRAPEPDQSRCYRIPALVTAKNGDLLLAFDNRYGGGDGAKTWCRDAPYENMKRINRQNMQTDIQLYRSVDNGQSFEDFGYIAQGTADVRELSYTDPALVTDRTTGKIFAFFVRAYDYRVGQSSAGFNEGDVEAEIQKRDVQDTVVVESLDGGQTWGNMRLLSALTAKVSSISTGDTIFDGRGRFVTSGAGIQLQYGEHAGRLIVPISVDIDPKDSAKFINLAIYSDDHGQTWQAGIGTAGGAGFSGDVSKIVELSDGRLMMSSKDNDKPRWVSYSEDQGENWSTPKRKIIAPPQHPEKHNTGINVGLIRAYPNAPENSAAARVLLYSAPIDQRYSHKHTEDGRNNGWVMGSCDDGKTWSFGRQIEKNRFQYSSMTVMSDGNIGMVYESGDFSTGMNLKFAKFNMAWLGADCHSNEALGLTGDIDKEIVEAQEKAAEATKEAQEAAEKVQKLTEELAAARKENDELKNQVKGFKEAVGDLANEAEDLADKVFKLETAVTEAKEKATVAEKAASDAVTQLQKAESIAEEQKAKAESAAAEAQALREKLERLEGSILTVKENPEAEEIADLSSTAKDAADAARRAATDANGALSGQKQDEEKPAMGLMGILKVLAGIIPLVAIIATIFQTFRLPFNIPGMR
# Experiments:
# Test in all cases: glycan array binding signal (z-score within array); higher = stronger binding
# Conditions in all cases: glycan notation: IUPAC condensed, linker removed
# Neu5Ac(a2-3)Gal = target: Neu5Ac(a2-3)Gal
# Outline: (§1)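 Arrays were curated from the Consortium for Functional Glycomics database, 3228 in total, and kept only where the protein sequence was available. Binding is expressed as a within-array Z-score. This score was averaged across arrays of the same protein sequence at different concentrations or buffers and across linkers, and negative values can be read as non-binding.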
# [1] = target: Neu5Ac(a2-3)Gal(b1-3)GalNAc6S
# Outline: as §1
# [2] = target: Neu5Ac(a2-3)Gal(b1-4)GlcNAc(b1-2)Man(a1-3)[GlcNAc(b1-2)Man(b1-4)GlcNAc(b1-2)Man(a1-6)]Man(b1-4)GlcNAc(b1-4)GlcNAc
# Outline: as §1
# [3] = target: Neu5Ac(a2-3)Gal6S(b1-4)GlcNAc
# Outline: as §1
# [4] = target: Neu5Ac(a2-6)Gal(b1-4)GlcNAc(b1-2)Man(a1-3)[GlcNAc(b1-2)Man(a1-6)]Man(b1-4)GlcNAc(b1-4)GlcNAc
# Outline: as §1
# [5] = target: Neu5Ac(a2-6)Gal(b1-4)GlcNAc(b1-2)Man(a1-3)[Man(a1-6)]Man(b1-4)GlcNAc(b1-4)GlcNAc
# Outline: as §1
# [6] = target: Neu5Gc(a2-3)Gal(b1-4)GlcNAc
# Outline: as §1
# Neu5Gc(a2-6)GalNAc = target: Neu5Gc(a2-6)GalNAc
# Outline: as §1
binder,measurement,setting,value
B1,glycan array binding signal (z-score),Neu5Ac(a2-3)Gal,0.353
same,glycan array binding signal (z-score),[1],1.83
same,glycan array binding signal (z-score),[2],0.603
same,glycan array binding signal (z-score),[3],-1.04
same,glycan array binding signal (z-score),[4],0.122
same,glycan array binding signal (z-score),[5],-0.077
same,glycan array binding signal (z-score),[6],-0.068
same,glycan array binding signal (z-score),Neu5Gc(a2-6)GalNAc,0.15
